Type in all cases: functional
Assay [1] relates to Plasmodium falciparum. Description: GSK_TCMDC: Inhibition of Plasmodium falciparum 3D7 in whole red blood cells, using parasite LDH activity as an index of growth. Test compounds present at 2uM.
Assay [2] deals with Plasmodium falciparum. Description: GSK_TCMDC: Inhibition of Plasmodium falciparum Dd2 in whole red blood cells, using parasite LDH activity as an index of growth. Test compounds present at 2uM.
Another assay relates to HepG2. Description: GSK_TCMDC: Percent inhibition of human HepG2 cell line. Test compounds present at 10uM.

Each structure is given as a SMILES string.

`Cc1cccc2nc(-c3ccc(-c4ccc(C(=O)NCCN5CCCC5)cc4)s3)[nH]c12`: the Inhibition (as a rule, the drop in the measured response relative to a control, in per cent) in the assay on Plasmodium falciparum [1] is reported as 100%; in the assay with Plasmodium falciparum [2] it was 13%; in the assay on HepG2 it was 20%.

As for `CCOc1cc(C)ccc1N1CCN(CCCCNC(=O)c2ccc(NC(=O)c3ccc(Cl)cc3)cc2)CC1.Cl`, the Inhibition in the assay on Plasmodium falciparum [1] is reported as 100%; in the assay on Plasmodium falciparum [2], 46%; in the assay with HepG2, 19%.

With `Cc1cc2c(cc1C(F)(F)F)N(C(=O)Nc1ccc(OCCN(C)C)c(C(F)(F)F)c1)CC2.Cl`, the Inhibition in the assay with Plasmodium falciparum [1] was found to be 93%; in the assay on Plasmodium falciparum [2], 23%; in the assay on HepG2 it was 38%.

Turning to `COc1ccccc1-c1nc2nc(N)nc(N)c2nc1-c1ccccc1OC`, the Inhibition is listed as 84% in the assay with Plasmodium falciparum [1], 1% in the assay with Plasmodium falciparum [2] and 27% with HepG2.

For `CC[C@H]1CN(C/C=C/c2ccc(OC)cc2)CC[C@H]1CCCc1ccnc2ccc(O)cc12`, the Inhibition with Plasmodium falciparum [1] is listed as 99%; in the assay on Plasmodium falciparum [2], 72%; in the assay on HepG2, 24%.

As to `O=C(Nc1ccc(CN2CCOCC2)cc1)c1ccc(-c2cc(Cl)ccc2Cl)o1`, the Inhibition in the assay on Plasmodium falciparum [1] turned out to be 100%; in the assay with Plasmodium falciparum [2] it was 13%; in the assay with HepG2, 5%.

Take `Cl.Nc1ccc2c(N)c3ccccc3nc2c1`: the Inhibition amounted to 93% in the assay with Plasmodium falciparum [1], 74% in the assay on Plasmodium falciparum [2] and 20% in the assay on HepG2.

For the molecule `Cc1cnc(CN(Cc2ccc(-c3ccc(CNCCc4ccc(S(C)(=O)=O)cc4)cn3)cc2)C(=O)c2nn(-c3ccccc3)nc2C)cn1.O=C(O)C(F)(F)F`, the Inhibition stood at 84% in the assay on Plasmodium falciparum [1], 21% in the assay on Plasmodium falciparum [2] and 11% in the assay on HepG2.

Regarding `Oc1cccc(/C=N/Nc2ccnc3cc(Cl)ccc23)c1`, the Inhibition amounted to 100% in the assay with Plasmodium falciparum [1], 95% in the assay on Plasmodium falciparum [2] and 0% with HepG2.

On to `Fc1cccc(COc2ccc(Nc3ncnc4sc(C#C[C@H]5CC[C@H](CN6CCOCC6)N5)cc34)cc2Cl)c1`, for which the figures for the Inhibition in the assay with Plasmodium falciparum [1], with Plasmodium falciparum [2] and in the assay with HepG2 were 92%, 23% and 16%, respectively.

Turning to `O=C(Cc1c[nH]cn1)Nc1ccc(-c2ccc(-c3nc4cc(F)ccc4[nH]3)cc2)cc1`, the results for the Inhibition with Plasmodium falciparum [1], in the assay with Plasmodium falciparum [2] and in the assay on HepG2 were 100%, 91% and 39%, respectively.

In the case of `CCNc1cc(C(=O)N[C@@H](Cc2ccccc2)[C@H](O)CNC2(CC)CCCCC2)cc(N2CCCCS2(=O)=O)c1.Cl`, the Inhibition with Plasmodium falciparum [1] is 98%; in the assay on Plasmodium falciparum [2] it was 98%; in the assay on HepG2, 3%.

For the molecule `CC(=O)c1ccc(NC(=O)C2c3ccccc3C(=O)N(CC(C)C)C2c2cccs2)cc1` (stereo not given), the Inhibition in the assay with Plasmodium falciparum [1] came out at 99%; with Plasmodium falciparum [2], 51%; in the assay with HepG2, 13%.

As for `Cc1ccc2[nH]c(C)cc(=NN=CC=Cc3ccccc3)c2c1`, the Inhibition in the assay with Plasmodium falciparum [1] is reported as 92%; in the assay on Plasmodium falciparum [2], 28%; in the assay on HepG2, 0%.

Consider `O=C(Nc1ccc(C(=O)OCC2CCCCC2)cc1)N[C@@H](Cc1ccc(O)cc1)C(=O)NC1CCN(Cc2ccc(O)cc2)C1.O=C(O)C(F)(F)F` (stereo not given in full), for which the Inhibition in the assay with Plasmodium falciparum [1] was 91%; in the assay on Plasmodium falciparum [2] it was 0%; in the assay on HepG2 it was 6%.

As to `Cc1ccc(S(=O)(=O)N2CCCN(C(=O)c3cc(-c4ccccc4)[nH]n3)CC2)cc1`, the figures for the Inhibition in the assay on Plasmodium falciparum [1], with Plasmodium falciparum [2] and with HepG2 were 96%, 93% and 11%, respectively.

Regarding `O=C(NCCCCCN1CCC(c2c[nH]c3ccccc23)CC1)Nc1cccc(C(F)(F)F)c1`, the results for the Inhibition with Plasmodium falciparum [1], in the assay on Plasmodium falciparum [2] and in the assay with HepG2 were 97%, 11% and 51%, respectively.

On to `O=C(/C=C/c1ccc(Cl)c(Cl)c1)NCCCCCN1CCCN(C(=O)Nc2cccc(Cl)c2)CC1`, for which the figures for the Inhibition in the assay with Plasmodium falciparum [1], in the assay with Plasmodium falciparum [2] and with HepG2 were 100%, 2% and 11%, respectively.

Consider `CCCNCc1ccc(-c2ccc(CN(CCOC)C(=O)[C@H]3CCCO3)cc2)nc1.O=C(O)C(F)(F)F`, for which the Inhibition in the assay on Plasmodium falciparum [1] was found to be 98%; with Plasmodium falciparum [2] it was 6%; in the assay with HepG2, 1%.

For the molecule `CCc1c(CCNC/C=C/C=C/CNCCc2ccc(OC)c(OC)c2CC)ccc(OC)c1OC.Cl`, the Inhibition is given as 100% with Plasmodium falciparum [1], 99% in the assay with Plasmodium falciparum [2] and 75% with HepG2.

In the case of `Cl.NC(=O)c1sc(-n2cnc3ccc(OCC4CCNCC4)cc32)cc1OCc1ccccc1C(F)(F)F`, the Inhibition in the assay on Plasmodium falciparum [1] is recorded as 100%; in the assay with Plasmodium falciparum [2], 62%; with HepG2, 18%.

With `O=C(Cc1cccc(Cl)c1)Nc1cccc(-c2c[nH]c3nc(Nc4cccc(OCc5ccccc5)c4)ncc23)c1.O=C(O)C(F)(F)F`, the Inhibition in the assay on Plasmodium falciparum [1] is 100%; in the assay with Plasmodium falciparum [2], 56%; with HepG2, 0%.

As for `CCOc1ccc(-c2nonc2NC(=O)c2ccc(OC(C)C)cc2)cc1OCC`, the Inhibition in the assay on Plasmodium falciparum [1] stood at 100%; with Plasmodium falciparum [2], 100%; in the assay on HepG2, 13%.

With `Cc1cccc2nc(-c3ccc(-c4ccc(CN5CCN(c6ccc(C#N)cn6)CC5)cc4)s3)[nH]c12.O=C(O)C(F)(F)F`, the Inhibition with Plasmodium falciparum [1] was 98%; with Plasmodium falciparum [2], 44%; in the assay with HepG2 it was 10%.

For `CCOc1ccc(C=CC(=O)Nc2ccc3nc(N4CCOCC4)cc(C)c3c2)cc1OC`, the Inhibition in the assay on Plasmodium falciparum [1] is 92%; in the assay with Plasmodium falciparum [2] it was 23%; in the assay on HepG2 it was 14%.

Consider `CC1Cc2ccccc2N1S(=O)(=O)c1cccc(C(=O)Nc2nc(-c3ccccn3)cs2)c1` (stereo not given), for which the figures for the Inhibition in the assay with Plasmodium falciparum [1], in the assay with Plasmodium falciparum [2] and with HepG2 were 84%, 77% and 32%, respectively.

For the molecule `CN1CCCN(Cc2ccc(-c3ccc(NC(=O)c4ccc(C#N)cc4)cc3)cc2)CC1.O=C(O)C(F)(F)F`, the Inhibition in the assay with Plasmodium falciparum [1] worked out at 91%; with Plasmodium falciparum [2] it was 28%; in the assay with HepG2, 30%.

As to `Nc1ncc(-c2ccc3nccc(-c4ccncc4)c3c2)cc1S(=O)(=O)N1CCCCC1`, the Inhibition was 100% with Plasmodium falciparum [1], 100% in the assay on Plasmodium falciparum [2] and 25% in the assay on HepG2.

On to `COc1ccc2ncc(F)c(CCN3CC[C@H](NCc4cc(C#N)c5c(c4)OCCO5)[C@H](O)C3)c2c1`, for which the results for the Inhibition in the assay with Plasmodium falciparum [1], in the assay with Plasmodium falciparum [2] and in the assay with HepG2 were 96%, 47% and 51%, respectively.

Regarding `COc1ccc(CNCCc2cccs2)cc1-c1cccc(S(=O)(=O)NCCN2CCCC2)c1.O=C(O)C(F)(F)F`, the Inhibition in the assay with Plasmodium falciparum [1] amounted to 98%; in the assay on Plasmodium falciparum [2], 41%; with HepG2, 56%.

The record behind these values is ChEMBL document CHEMBL1157539, “Thousands of chemical starting points for antimalarial lead identification” (Nature, 2010).
